Screening data: PubChem, National Center for Advancing Translational Sciences (NCATS)
Shiga toxin inh: blocks Shiga toxin action in Vero cells; Vero cells, Shiga toxin protein synthesis inhibition reporter; inhibition, % at 38.7 µM; 290,000 compounds, 9.2% hits; in the data active means inhibition mostly above about 28%, no sharp cut-off; inactive means mostly below about 43%; further: 0% is about no effect
Cycloheximide cs: counter-screen for Shiga toxin inhibitors: cycloheximide protein synthesis inhibition; 300,000 compounds, 12% hits; cell reporter, cycloheximide protein synthesis inhibition counterscreen; max response, %; in the data active means max response mostly above about 13%, no sharp cut-off; inactive means mostly below about 14%; further: read at 38.3 µM for the half of the compounds with a filed dose; 0% is about no effect
MARV entry inh: blocks Marburg virus binding to or entry into cells | Potency, µM (doses to about 37.8 µM), for the others: top-dose activity change, negative = inhibition, usual class: inhibitors | 300,000 compounds, 1.8% hits | Marburg virus pseudotyped entry inhibition, cell reporter; calls by dose curve; tested in HEK293 cells; further: potency means the concentration at half of the fitted maximal effect; on the % scale 0 is the no-effect control and ±100 the full control effect
LASV entry inh: Lassa virus entry inhibition; Lassa virus pseudotype entry inhibition, cell reporter; Potency, µM (highest dose often 37.9 µM), for inactives: top-dose activity change, negative = inhibition, usual class: inhibitors; 300,000 compounds, 1.2% hits; calls by dose curve; tested in HEK293 cells; further: potency means the concentration at half of the fitted maximal effect; on the % scale 0 is the no-effect control and ±100 the full control effect; nearly all actives have a fitted effect of over 50% in size
* hit, by the source's call; ? = inconclusive; · = not tested or not shown; [ ] = remark or other dose. Hits are enriched below; roughly 12% of the tested compounds scored in any of these assays.

SMILES	Shiga toxin inh	Cycloheximide cs	MARV entry inh	LASV entry inh
Cc1c(C)c2c(OCC(=O)N3CCC[C@H]3C(=O)O)cc3c(c2oc1=O)CCC(C)(C)O3	8.0	-0.7	·	·
O=C(OCC1CC(c2ccccc2)=NO1)c1ccco1 (stereo not drawn)	93.0*	54.0*	·	·
COc1cccc(/C=N/n2nnc3c(cnn3-c3ccccc3)c2=O)c1	-9.2	2.2	-22.4%	2.6%
CC(=O)Nc1ccccc1C(=O)OCc1ccc(F)cc1	37.3	32.0*	?	-18.1%
c1cncc(C(c2nnnn2C2CCCCC2)N2CCCCC2)c1 (stereo not drawn)	-4.8	-1.3	-9.1%[46.1 µM]	-0.2%[46.1 µM]
O=C(CNC(=O)c1cccs1)Nc1ncccc1O	·	·	13.6%[46.1 µM]	?
CC(Cc1ccccc1)NC(=O)/C=C/c1ccc([N+](=O)[O-])cc1 (stereo not drawn)	15.9	-3.5	8.5%	-13.9%
COc1ccc(-c2cc3ccccc3oc2=O)cc1NC(=S)NC(=O)c1ccc2c(c1)OCCO2	115.0*	63.4*	4.9%	·
COCCCNC(=S)Nc1c(C)cc(C)cc1C	21.0	-2.5	-2.4%[46.1 µM]	5.2%
CCOC(=O)c1c(C)[nH]c(C(=O)Nc2ccc(NC(C)=O)cc2)c1C	-8.8	-2.9	?	-2.6%
O=C(O)c1ccc(-c2ccc(/C=N/Nc3ccc([N+](=O)[O-])cc3)o2)cc1	92.4*	15.9*	·	·
Cc1cccc(C)c1NC(=S)/C(=C(\[O-])c1cccs1)[n+]1ccccc1	-11.0	-0.6	-0.8%	-1.1%
CC(C)(C)c1ccc(C(=O)NCCCNC(=O)c2ccccn2)cc1	41.7*	10.5	0.7%[46.1 µM]	19.6%[46.1 µM]
CC(C)Cc1nc2oc3c(NCc4cccnc4)ncnc3c2c2c1CCC2	-18.6	-2.4	?	-7.4%
CCOC(=O)COc1ccc2c(=O)c(-c3ccccc3)coc2c1	-9.3	-6.2	2.1%[46.1 µM]	8.7%[46.1 µM]
COc1cc(OC)c(NC(=O)Cc2c(C(=O)O)c(C)cn2C)cc1Cl	·	·	·	10.2%[46.1 µM]
CCCCCn1nc(C)c(/C=N/NC(=O)c2ccoc2C)c1C	67.9*	40.5*	1.0%	-37.5%
CN(c1nc(-c2ccccc2)cs1)C1CCS(=O)(=O)C1 (stereo not drawn)	61.0*	20.4*	10.1%	0.2%
CCN(CC)S(=O)(=O)c1ccc(C(=O)NCc2cccs2)cc1	19.3	-0.8	10.1%	2.91µM*
Cc1ccnc(SCC(=O)N2CCc3ccccc32)n1	72.7*	32.1*	?	10.1%[46.1 µM]
O=C(NCCc1ccncc1)c1ccc2nc(Cc3cccc(Cl)c3)oc2c1	-9.9	-0.2	-8.9%	5.9%
CCC(=O)NC(=S)Nc1ccc(NC(=O)c2ccc(Br)o2)cc1	111.9*	16.3	·	·
O=c1[nH]c2ccccc2c(O)c1SCCO	3.5	-1.6	9.4%[46.1 µM]	-18.7%[46.1 µM]
COc1ccc(C(=O)O/N=C(\N)c2ccccc2)cc1	-15.1	3.3	?	?
CN(C)C(=O)Oc1ccc2c(c1)O/C(=C\c1ccc(Cl)cc1)C2=O	37.5	11.7	·	·
SMILES	Shiga toxin inh	Cycloheximide cs	MARV entry inh	LASV entry inh
Cc1ccc2cc(CCNC(=O)c3cccs3)c(=O)[nH]c2c1	38.1	25.0*	3.8%	?
COc1ccccc1NS(=O)(=O)NC(=O)c1c(C)[nH]c2ccccc12	-6.0	2.8	·	·
COc1ccc(C(=O)N2CCN(Cc3ccccn3)CC2)cc1	3.8	-0.7	·	·
CN(C)c1ccc(NC(=O)/C=C/c2c(Cl)cccc2Cl)cc1	58.6*	40.7*	?	?
NC(=O)C1CCCN(C(=O)c2ccc3nc(Cc4cccc(Cl)c4)oc3c2)C1 (stereo not drawn)	16.1	13.0	·	·
O=C1C(=O)N(C2CCN(C(=O)c3ccc(F)cc3)CC2)CCN1Cc1ccc(F)cc1	·	·	·	9.6%[46.1 µM]
CCN(CC)CCCCN1c2ccccc2Oc2ccc(Cl)cc21	-13.0	-10.9	·	·
Cc1nc2nc(SCC(=O)Nc3cccc(Cl)c3)nn2c(C)c1Cc1ccccc1	·	·	·	-4.3%[46.1 µM]
COc1ccccc1/C=C/C=N/N1CCN(c2ccccn2)CC1	-9.3	-4.2	-16.8%	-13.9%
COc1ccccc1NC(=S)N/N=C/c1ccc(O)cc1	40.4*	68.9*	-26.9%	?
CC1CN(Cc2nc3c(c(=O)n(C)c(=O)n3C)n2CCc2ccccc2)CC(C)O1 (stereo not drawn)	·	·	1.0%[46.1 µM]	-0.7%
CCn1ncc(Cl)c1C(=O)Nc1cc([N+](=O)[O-])ccc1OC	-3.0	-3.3	12.1%	-2.5%
O=C(Nc1ccc(-c2csnn2)cc1)C(Cl)(Cl)Cl	111.2*	36.6*	·	·
CC(=O)Nc1ccc(/C=C2\CCc3ccccc3C2=O)cc1	-3.9	22.8	?	?
Oc1ccc(Br)cc1-c1cc(-c2ccccc2Cl)[nH]n1	42.5*	19.1*	·	·
CCOC(=O)C1CCN(C(=O)c2c(C)nn(-c3ccc(F)cc3)c2-n2cccc2)CC1	·	·	·	18.3%[46.1 µM]
CCOC(=O)Cc1c(C)nc2c(-c3ccccc3)cnn2c1C	46.6	36.0*	·	·
CCC1CCCCN1CCCNC(=O)c1ccc(CS(=O)(=O)c2ccc(Br)cc2)o1 (stereo not drawn)	-2.7	-1.6	·	·
CCSc1nc(-c2ccc(OC)cc2)n(-c2nc3ccccc3s2)n1	11.7	17.1*	16.7%	8.7%
Clc1ccc(CSc2nnc(-c3ccncc3)o2)c(Cl)c1	-3.2	-3.6	4.1%	?
CCn1c(NCc2c[nH]c3ccccc23)nc2ccccc21	·	·	11.2µM*	-9.0%
CCCC(=O)Nc1ccc2oc(-c3ccncc3)nc2c1	68.0*	19.9*	23.2%	13.6%
COc1ccc(C(=O)NC2=NCCS2)cc1	67.7*	72.7*	?	28.9%[46.1 µM]
C/C(CC(=O)Nc1ccc(N(C)C)cc1)=N\NC(=O)c1ccc([N+](=O)[O-])cc1Cl	26.9	17.5	?	-2.8%
O=C(CCCc1c[nH]c2ccccc12)N1CCOCC1	32.4	19.4*	2.8%[46.1 µM]	9.8%
SMILES	Shiga toxin inh	Cycloheximide cs	MARV entry inh	LASV entry inh
CC(C)(C)c1ccc(NC(=O)c2ccsc2)cc1	45.1*	28.2*	?	?
CCCC(=O)N1CCN(c2nc3ccc(CC)cc3s2)CC1	133.8*	36.3*	·	·
O=C(O)c1cccc(Nc2c3ccccc3nc3ccccc23)c1	87.4*	107.1*	·	·
CCOc1ccc(NC(=O)Cn2c(=O)n(-c3ccccc3)c(=O)c3ccc(C(=O)NCc4ccc5c(c4)OCO5)cc32)cc1	·	·	?	-11.6%[46.1 µM]
COc1ccc(-n2c(-c3ccc(Cl)cc3)c[n+]3c2CCc2ccccc2-3)cc1	12.2	-1.2	11.2µM*	?
Cc1nc(CN(C)C(=O)c2cc(COc3ccc4ncccc4c3)on2)cs1	19.3	11.1	?	?
CC(=O)CSc1nnc(-c2ccncc2)n1C	-12.9	-3.5	7.3%	1.5%
CC1CCCCC1NC(=O)c1c(O)nc2ccccn2c1=O (stereo not drawn)	·	·	15.3%[46.1 µM]	8.2%
Cc1cc(C)n(CC(O)CN2c3ccccc3Sc3ccccc32)n1 (stereo not drawn)	-5.3	-3.4	5.6%	6.0%
O=C(COc1ccc(F)cc1)NN1C(=O)CSC1=S	26.3	-5.6	25.1%[46.1 µM]	-0.2%
CCOC(=O)C1(Cc2ccc(OC)cc2)CCN(C(=O)CN2CCCCC2=O)CC1	25.6*	16.7*	0.1%[46.1 µM]	11.9%
Cc1ccc(C2=N/C(=C\c3cccc(F)c3)C(=O)O2)cc1	9.9	-1.3	·	·
CC(=O)c1ccc(NC(=O)c2ccc(-n3cnnc3)cc2)cc1	·	·	·	14.4%[46.1 µM]
